Measured values as given in the supplement of paper PMC6555819.

system: VDR:RXRa (NR concentration 270 nM, RXRa partner concentration 90 nM); test: PBM binding z-score (relative to random genomic background probes); higher = stronger binding; sequences stand for … in GC…GCGATTGACAGCGTAGAATGAAGG
How it was run: (§1)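 For binding z-scores, the reference was random background probes on custom Agilent 4×180K protein-binding microarrays. These arrays were incubated 1 h with ligand-free nuclear receptor dimers in PBS pH 7.4, 2% milk, 0.02% Triton X-100, 1 mM DTT, 0.2 mg/mL BSA and 0.4 mg/ml salmon testes DNA. Fluorescence was scanned after antibody detection of each partner (one per run) and regression-normalized.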

First: CGTCCAAGGTCATAGGAGGGCAGTGAAGACAGAT
Second: GCTCCTAGGTCAGGTTGGTCAGCTAACGGGTACG
The PBM binding z-score of the first is higher: 5.36 for the first, 0.913 for the second.

First: ATCTAAAGGTCGACGAGGTGAGTATACACCGTTT
Second: ATATGTAGGTTAGCTGGGGTCATCCAGACTAGGC
The PBM binding z-score of the first is lower: 5.21 for the first, 6.18 for the second.

Compared with CAAACTAAGTCAAAGGTCAAAGTCGAGCCAACCA, AATACAGGGTCATCGTAGGCCAGAGAACGCACAG is lower in PBM binding z-score: 5.35 for the first, 5.24 for the second.

Going from TCATATAGGTATATGCTAGGTGAAAGTCCGATCT to ACTTACGGGCCAACGAGGTTATAGCACGCGTATA, the PBM binding z-score rises from 0.832 to 3.84.

Going from TCATATAGGTAAATGCTAGGTGAGAGTCCGATCT to GCGCCTGGGGCATCAGCAGGTTACCATAACTTAA, the PBM binding z-score falls from 0.644 to -0.28.

Going from TTACCAAGGTGAGCTGAGGGCGTTGATCCAACTC to ACTATTAGTTGAGACGAGGGCAACCGATAGGTTG, the PBM binding z-score falls from 1.89 to 0.889.

First: TTACCAAGGTGAAAGTCGTTGATCCCTCTGTAGA
Second: CTACCAAGGTGCACAAGGTCGTTGATTACTATTC
The PBM binding z-score of the first is lower: 0.25 for the first, 3.17 for the second.

Compared with AGAATGAGGTTATACCTAGATCAGGGAAGAAAGT, CGTCAAAGTTCAACTAAGGTACCGTAAAGCACGC is higher in PBM binding z-score: 1.11 for the first, 4.4 for the second.

TCTCGGAGGACACGAAGGCCAGAGCTTTCCAGAG showed a PBM binding z-score of -0.411.

system: VDR homodimer (NR concentration 270 nM); test: as above
How it was run: as §1

First: TCGAGTAGGTTAGGGGCATTGAGAATGGCGTCGA
Second: TCGTATAGGTAAACAGGTGAAAGTCCGTAAGTTA
The PBM binding z-score of the first is higher: 0.492 for the first, 0.302 for the second.

First: CTCGAAAGGTCGGATGAGGTGAGTATACGGATAA
Second: CAAACTAGATCAAGGTCAAAGTCGGTTTGTGCCA
The PBM binding z-score of the first is lower: 0.327 for the first, 3.73 for the second.

First: CATAGCAGGCCAATCTGGGTCACTCAAGGCTTGA
Second: AGAATGAGGTTATACGAAGATCAGGGAAGAAAGT
The PBM binding z-score of the first is lower: -0.0851 for the first, 0.752 for the second.

First: GCTGCTAGGTGAACTGATGGTCAGCTAAAGCTCG
Second: CGACCTAGGTCAGAACAGGACAGTGAAGGATGAT
The PBM binding z-score of the first is lower: -0.742 for the first, 0.303 for the second.

First: CGAACTAGGTCATAACAGGACAGTGAAGGATGAT
Second: TCGGGTAGGTTAGTCGGGGCATTCAGCCAACATA
The PBM binding z-score of the first is lower: 0.892 for the first, 1.08 for the second.

Going from CATACATGGTCAGCTAGGCCAGAGTAGGGACGGC to TCTATTAGTTGAAGGGCAACCAACGAGTCCGTTT, the PBM binding z-score rises from -1.02 to 0.984.

Going from CAAACTAGGTCACGAAAGGTGAAAGTCGAATGAC to GCAGACAGGTGACACGCAGGTAACTCAGGGTGGC, the PBM binding z-score falls from 0.591 to -0.397.

Going from AGAATGAGGTTAAGATCAGGTAAACAGAATACAT to CCTACTGGGCCAAAGGTCATTGAATCCAATGCTC, the PBM binding z-score rises from 0.461 to 2.23.

First: TCGAGTTGGTCAAAGGTCACACACTCGAAATGCG
Second: TCCTATAGGTAATACAGGTGAAAGTCGGCATCTA
The PBM binding z-score of the first is higher: 2.78 for the first, -0.333 for the second.

Going from GATACAGGGTCAGCTAGAGCCCAGAGTATGGAAA to TCGAGTAGGTTAGGGGCATTTAGAATGGCGTCGA, the PBM binding z-score rises from 0.264 to 0.777.

Compared with CGAACTAGGTCAAGGGCAGTGAATCTCCGCACGC, TAGCCTAGGTCATGAGGGCCAGTATAGTGTCGGC is lower in PBM binding z-score: 0.718 for the first, 0.404 for the second.

First: CGTCCAAGGTCATAGGAGGGCAGTGAAGACAGAT
Second: GCTCCTAGGTCAGGTTGGTCAGCTAACGGGTACG
The PBM binding z-score of the first is higher: 3.3 for the first, 0.591 for the second.

First: ATCTAAAGGTCGACGAGGTGAGTATACACCGTTT
Second: ATATGTAGGTTAGCTGGGGTCATCCAGACTAGGC
The PBM binding z-score of the first is lower: 1.29 for the first, 4.34 for the second.

Going from CAAACTAAGTCAAAGGTCAAAGTCGAGCCAACCA to AATACAGGGTCATCGTAGGCCAGAGAACGCACAG, the PBM binding z-score falls from 2.93 to 2.9.

Compared with TCATATAGGTATATGCTAGGTGAAAGTCCGATCT, ACTTACGGGCCAACGAGGTTATAGCACGCGTATA is higher in PBM binding z-score: -0.0233 for the first, 1.31 for the second.

Going from TCATATAGGTAAATGCTAGGTGAGAGTCCGATCT to GCGCCTGGGGCATCAGCAGGTTACCATAACTTAA, the PBM binding z-score falls from 0.216 to -0.553.

Compared with TTACCAAGGTGAGCTGAGGGCGTTGATCCAACTC, ACTATTAGTTGAGACGAGGGCAACCGATAGGTTG is higher in PBM binding z-score: 0.247 for the first, 0.728 for the second.

First: TTACCAAGGTGAAAGTCGTTGATCCCTCTGTAGA
Second: CTACCAAGGTGCACAAGGTCGTTGATTACTATTC
The PBM binding z-score of the first is lower: -0.192 for the first, 2.73 for the second.

First: AGAATGAGGTTATACCTAGATCAGGGAAGAAAGT
Second: CGTCAAAGTTCAACTAAGGTACCGTAAAGCACGC
The PBM binding z-score of the first is lower: 0.345 for the first, 4.06 for the second.

In the case of TCTCGGAGGACACGAAGGCCAGAGCTTTCCAGAG, the PBM binding z-score is reported as -0.212.
